From PubChem BioAssay

Tested on: not listed separately
Assay: binders of probe aFGF10 on microarray, primary screen, stem cell growth factor project, biochemical, small-molecule microarray, fluorescence 635/667 (AID 1071);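 further: score merges 667 nm spot intensity and signal to noise from triplicate slides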
Conditions: higher = more signal

| SMILES | composite z-score |
| --- | --- |
| O=C1[C@H]2C=C(I)[C@H](C[C@@H]2OCCCCCCO)[C@@]12CO2 | 0.0956 |
| CCCC#C[Si](O[C@H](CC)c1cn(Cc2ccccc2)nn1)(C(C)C)C(C)C | 0.435 |
| C=CCN1C(=O)[C@@]2(O[C@@H](CCn3cc([C@H](O)c4ccccc4)nn3)[C@H]([Si](C)(C)c3ccc(OC)cc3)[C@H]2C)c2cc(N3C(=O)c4cccc5cccc3c45)ccc21 | -0.215 |
| O=C1N(Cc2ccccc2)c2ccccc2C[C@@]12COC(c1ccc(OCCCO)cc1)=N2 | 0.979 |
| CC1CC/C=C\[C@H]2OC34C=CCN(c5ccc6ccccc6c5)C(=O)[C@H]3N(C(C)CO)C(=O)[C@@H]4C2C(=O)O1 (stereo partly drawn) | -0.489 |
| COc1ccc(C(=O)Nc2cccc(CN3C(=O)[C@]4(O[C@H](CC(=O)N5Cc6ccccc6C[C@H]5CO)[C@@H]([Si](C)(C)c5ccc(OC)cc5)[C@@H]4C)c4ccccc43)c2)cc1 | 0.426 |
| COC(=O)c1cccc([C@H]2OC(=CC(=O)OC(C)C)C[C@@H](c3cccc(C(=O)OC)c3)O2)c1 | 1.14 |
| COC(=O)[C@@]1(Cc2ccc(F)cc2)[C@H]2c3cc(C(=O)N4CCCC4)n(Cc4cc(F)cc5c4OCOC5)c3C[C@H]2CN1C(=O)c1ccccc1 | 0.816 |
| C=C(CCCC)/C(=C/C[C@@H](OC(C)=O)c1ccc(CO)o1)c1cnc2ccccc2c1 | 1.14 |
| CC(C)N1C(=O)C[C@@](C(=O)NCCN2CCOCC2)(c2ccc([N+](=O)[O-])cc2)[C@H]1c1ccc(CO)cc1 | -0.692 |
| C=C(CCCC)/C(=C/C[C@H](OC(=O)c1ccncc1)c1ccccc1OCCO)c1cc(C(=O)OC)ccc1OC | 0.845 |
| O=C1C[C@@](C(=O)NCc2ccccc2)(c2ccc([N+](=O)[O-])cc2)[C@@H](c2ccc(CO)cc2)N1C1CCCCC1 | 0.104 |
| CC(C)=C1C(=O)C(c2ccccc2)=C2CN3C(=O)N(CCc4ccccc4)C(=O)[C@]3(C)[C@H]21 | 0.265 |
| COCCOC(=O)N1C(=O)[C@@]2(c3cc(C#CCC(C(=O)OC)C(=O)OC)ccc31)[C@H](C(=O)Nc1nc3ccccc3s1)[C@H]1C(=O)O[C@H](c3ccccc3)[C@H](c3ccccc3)N1[C@@H]2c1ccc(OCCO)cc1 | 0.81 |
| COc1ccc(C(O)C2C=CC3C(=O)N(c4ccccc4)C(=O)C3N2Nc2ccc([N+](=O)[O-])cc2)c2ccccc12 (stereo not drawn) | 0.852 |
| C[N+](C)(C)CCCC[C@@H]1NC(=O)[C@@H]2C[C@H](C(=O)NCc3ccc(F)cc3)[C@H](c3ccc(O)cc3)N2C1=O | -0.447 |
| CC(C)OC(=O)CC(=O)CC(O)c1cccc([N+](=O)[O-])c1 (stereo not drawn) | 0.376 |
| O=C(NCC(O)CO)[C@@]1(CCS(=O)(=O)c2ccccc2)N=C(c2ccc(OCCCO)cc2)O[C@H]1c1ccccc1 (stereo partly drawn) | 0.223 |
| Cc1ccc(C(C)CC(O)C2C=CC3C(=O)N(C)C(=O)C3N2Nc2ccccc2)o1 (stereo not drawn) | 0.75 |
| CCOC(=O)C[C@H]1[C@H](OC(=O)c2ccccc2-c2ccccc2)[C@@H](NC(=O)c2ccc3ccccc3c2)c2cc(OCCCO)ccc2N1C(=O)Cc1ccc(OC)cc1 | 0.162 |
| Cc1ccc(S[C@]2(C(=O)NC(C)C)CC(=O)N(C3CCCCC3)[C@@H]2c2ccc(CO)cc2I)cc1 | 0.308 |
| N#Cc1ccc(NN2C(C(O)C3CC=CCC3)C=CC3C(=O)N(c4ccccc4)C(=O)C32)cc1 (stereo not drawn) | 0.39 |
| Cc1ccc(F)cc1S(=O)(=O)N[C@H]1CCN(Cc2ccc(OC(C)C)cc2)C1 | -0.0293 |
| C=CCOC(=O)[C@H]1[C@@H]2C(=O)O[C@@H](c3ccccc3)[C@@H](c3ccccc3)N2[C@@H](c2ccc(OCCOC(=O)[C@@H]3C[C@@H]4C(=O)N[C@@H](CCCC[N+](C)(C)C)C(=O)N4[C@@H]3c3ccc(O)cc3)cc2)[C@]12C(=O)Nc1ccc(I)cc12 | 0.719 |
| CCOC(=O)C1=C[C@@H](C(C)(C)C)N(S(=O)(=O)c2ccc(C)cc2)[C@H]1c1ccc(C#N)cc1 | 0.707 |
| CCOC(=O)C[C@H]1[C@H](OC(=O)Cc2ccc3c(c2)OCO3)[C@@H](NC(=O)c2ccc3ccccc3n2)c2cc(OCCCO)ccc2N1C(=O)Cc1ccc(OC)cc1 | 0.205 |
| COC(=O)[C@@]1(Cc2ccccc2)[C@H]2c3cc(C(=O)N(C)C)n(Cc4ccc(C(F)(F)F)nc4)c3C[C@H]2CN1C(=O)c1ccccc1 | 0.699 |

Target: Neurogenic locus notch homolog protein 2 (Homo sapiens) (UniProt Q04721)
Assay: Notch2 binders on small-molecule microarrays, primary screen, biochemical, small-molecule microarray, 635 nm fluorescence, stem cell growth factors (AID 1073)
Conditions: Notch2 binding, higher = more signal

Chain of Neurogenic locus notch homolog protein 2 (Homo sapiens) (Q04721 whole entry, looked up): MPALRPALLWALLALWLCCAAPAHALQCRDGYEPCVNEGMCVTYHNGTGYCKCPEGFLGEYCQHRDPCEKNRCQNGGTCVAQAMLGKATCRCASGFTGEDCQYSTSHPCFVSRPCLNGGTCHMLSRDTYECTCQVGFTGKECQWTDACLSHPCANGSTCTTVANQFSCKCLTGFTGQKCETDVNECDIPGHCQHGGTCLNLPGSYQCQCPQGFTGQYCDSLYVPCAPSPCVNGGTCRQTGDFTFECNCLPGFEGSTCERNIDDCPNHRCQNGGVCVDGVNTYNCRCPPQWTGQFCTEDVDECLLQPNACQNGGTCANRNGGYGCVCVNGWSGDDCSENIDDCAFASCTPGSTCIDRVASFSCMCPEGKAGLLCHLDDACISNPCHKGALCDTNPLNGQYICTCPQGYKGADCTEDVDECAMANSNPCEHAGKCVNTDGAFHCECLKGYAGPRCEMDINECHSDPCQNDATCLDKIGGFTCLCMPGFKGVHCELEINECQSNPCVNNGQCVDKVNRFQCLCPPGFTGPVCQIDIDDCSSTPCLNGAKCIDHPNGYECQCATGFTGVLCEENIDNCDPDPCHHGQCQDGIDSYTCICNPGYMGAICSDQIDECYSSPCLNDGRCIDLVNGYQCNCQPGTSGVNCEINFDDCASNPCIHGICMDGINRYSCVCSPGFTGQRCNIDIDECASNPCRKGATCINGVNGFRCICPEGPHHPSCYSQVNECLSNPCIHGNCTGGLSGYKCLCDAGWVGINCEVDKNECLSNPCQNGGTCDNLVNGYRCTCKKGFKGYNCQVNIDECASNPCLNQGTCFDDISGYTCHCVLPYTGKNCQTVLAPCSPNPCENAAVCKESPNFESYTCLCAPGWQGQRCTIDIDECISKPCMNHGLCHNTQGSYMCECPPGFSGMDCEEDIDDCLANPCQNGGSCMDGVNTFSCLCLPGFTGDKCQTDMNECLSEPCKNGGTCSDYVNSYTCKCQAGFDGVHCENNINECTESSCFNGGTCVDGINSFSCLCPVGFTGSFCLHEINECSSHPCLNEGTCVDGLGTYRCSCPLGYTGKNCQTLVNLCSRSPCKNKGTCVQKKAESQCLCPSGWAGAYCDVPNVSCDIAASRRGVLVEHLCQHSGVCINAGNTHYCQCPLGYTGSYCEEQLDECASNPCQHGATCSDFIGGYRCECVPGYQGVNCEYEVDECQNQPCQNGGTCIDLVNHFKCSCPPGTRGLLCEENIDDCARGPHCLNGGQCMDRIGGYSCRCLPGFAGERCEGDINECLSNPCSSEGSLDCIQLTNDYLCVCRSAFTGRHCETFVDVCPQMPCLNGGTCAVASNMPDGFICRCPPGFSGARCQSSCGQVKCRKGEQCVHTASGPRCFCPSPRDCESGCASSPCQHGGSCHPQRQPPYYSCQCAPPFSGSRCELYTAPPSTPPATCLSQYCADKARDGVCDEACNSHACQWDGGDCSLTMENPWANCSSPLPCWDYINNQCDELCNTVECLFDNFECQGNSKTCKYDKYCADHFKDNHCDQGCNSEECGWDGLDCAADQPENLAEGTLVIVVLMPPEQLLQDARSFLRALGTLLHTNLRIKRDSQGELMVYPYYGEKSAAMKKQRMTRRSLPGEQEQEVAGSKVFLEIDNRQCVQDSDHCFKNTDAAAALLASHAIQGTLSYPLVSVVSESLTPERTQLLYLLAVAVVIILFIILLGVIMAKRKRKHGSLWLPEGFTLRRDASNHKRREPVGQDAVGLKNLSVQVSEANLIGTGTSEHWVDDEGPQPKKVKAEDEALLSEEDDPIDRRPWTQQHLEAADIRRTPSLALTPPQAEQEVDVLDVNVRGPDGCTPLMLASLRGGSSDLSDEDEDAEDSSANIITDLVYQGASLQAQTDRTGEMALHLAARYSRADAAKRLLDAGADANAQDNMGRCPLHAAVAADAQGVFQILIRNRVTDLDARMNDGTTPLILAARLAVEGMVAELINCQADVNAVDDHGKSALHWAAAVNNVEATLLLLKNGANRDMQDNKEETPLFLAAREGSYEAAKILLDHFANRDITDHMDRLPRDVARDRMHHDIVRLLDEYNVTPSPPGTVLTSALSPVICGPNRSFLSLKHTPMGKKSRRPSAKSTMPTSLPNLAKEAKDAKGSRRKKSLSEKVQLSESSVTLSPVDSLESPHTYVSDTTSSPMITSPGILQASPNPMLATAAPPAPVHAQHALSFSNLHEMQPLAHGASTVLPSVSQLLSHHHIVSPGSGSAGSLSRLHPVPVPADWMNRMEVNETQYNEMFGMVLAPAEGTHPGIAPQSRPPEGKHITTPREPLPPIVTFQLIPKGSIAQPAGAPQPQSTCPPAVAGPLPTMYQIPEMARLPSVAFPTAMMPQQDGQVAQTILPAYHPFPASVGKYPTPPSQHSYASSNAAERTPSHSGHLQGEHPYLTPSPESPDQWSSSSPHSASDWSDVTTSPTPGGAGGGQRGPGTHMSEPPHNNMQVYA

| SMILES | composite z-score |
| --- | --- |
| C=CCC(OC(C)=O)[C@@H]1[C@@H](N(Cc2cc3ccccc3o2)C(=O)Cc2ccc(OC)cc2)c2cc(OCCCO)ccc2N1C(=O)c1ccc2ccccc2n1 (stereo partly drawn) | 0.0554 |
| C=C(COC)/C(=C/C[C@@H](OC(C)=O)c1ccccc1OCCO)c1cnc2ccccc2c1 | 1.03 |
| Cc1ccc(S[C@]2(C(=O)NCC(F)(F)F)CC(=O)N(Cc3ccccc3C(F)(F)F)[C@@H]2c2ccc(CO)cc2)cc1 | -1.14 |
| C=CCC(OC(C)=O)[C@@H]1[C@@H](N(Cc2cccc3ccccc23)C(=O)Cc2ccc(OC)cc2)c2cc(OCCCO)ccc2N1C(=O)c1ccc2ccccc2c1 (stereo partly drawn) | -0.451 |
| COc1ccc([Si](C)(C)[C@@H]2[C@@H](CC(=O)N(CCO)Cc3ccccc3)O[C@]3(C(=O)N(Cc4ccc(N5C(=O)c6cccc7cccc5c67)cc4)c4ccccc43)[C@H]2C)cc1 | 0.494 |
| COC(=O)[C@@]1(Cc2ccc(OC)cc2)[C@H]2c3cc(C(=O)N(C)C)[nH]c3C[C@H]2CN1C(=O)c1ccccc1 | 0.793 |
| CCOc1cc(C(O)C2C=CC3C(=O)N(c4ccccc4)C(=O)C3N2Nc2ccccc2F)ccc1O (stereo not drawn) | 0.935 |
| O=C1O[C@@H](c2ccccc2)[C@@H](c2ccccc2)N2[C@@H](c3ccc(OCCO)cc3)[C@]3(C(=O)Nc4ccc(C#CC5(O)CCCCCC5)cc43)[C@@H](C(=O)O)[C@H]12 | 0.456 |
| COc1ccc(C(=O)Nc2ccc(CN3C(=O)[C@@]4(O[C@@H](CCn5cc(CCO)nn5)[C@H]([Si](C)(C)c5ccc(OC)cc5)[C@H]4C)c4ccccc43)cc2)cc1 | 0.534 |
| O=C1[C@H]2C=C(I)[C@H](C[C@@H]2OCCCCCCO)[C@@]12CO2 | 1.01 |
| CCCC#C[Si](O[C@H](CC)c1cn(Cc2ccccc2)nn1)(C(C)C)C(C)C | 0.734 |
| C=CCN1C(=O)[C@@]2(O[C@@H](CCn3cc([C@H](O)c4ccccc4)nn3)[C@H]([Si](C)(C)c3ccc(OC)cc3)[C@H]2C)c2cc(N3C(=O)c4cccc5cccc3c45)ccc21 | -0.902 |
| O=C1N(Cc2ccccc2)c2ccccc2C[C@@]12COC(c1ccc(OCCCO)cc1)=N2 | 0.984 |
| CC1CC/C=C\[C@H]2OC34C=CCN(c5ccc6ccccc6c5)C(=O)[C@H]3N(C(C)CO)C(=O)[C@@H]4C2C(=O)O1 (stereo partly drawn) | -0.858 |
| COc1ccc(C(=O)Nc2cccc(CN3C(=O)[C@]4(O[C@H](CC(=O)N5Cc6ccccc6C[C@H]5CO)[C@@H]([Si](C)(C)c5ccc(OC)cc5)[C@@H]4C)c4ccccc43)c2)cc1 | 0.424 |
| COC(=O)c1cccc([C@H]2OC(=CC(=O)OC(C)C)C[C@@H](c3cccc(C(=O)OC)c3)O2)c1 | 1.08 |
| COC(=O)[C@@]1(Cc2ccc(F)cc2)[C@H]2c3cc(C(=O)N4CCCC4)n(Cc4cc(F)cc5c4OCOC5)c3C[C@H]2CN1C(=O)c1ccccc1 | 1.75 |
| C=C(CCCC)/C(=C/C[C@@H](OC(C)=O)c1ccc(CO)o1)c1cnc2ccccc2c1 | 1.31 |

| SMILES | composite z-score |
| --- | --- |
| CC(C)N1C(=O)C[C@@](C(=O)NCCN2CCOCC2)(c2ccc([N+](=O)[O-])cc2)[C@H]1c1ccc(CO)cc1 | -0.575 |
| C=C(CCCC)/C(=C/C[C@H](OC(=O)c1ccncc1)c1ccccc1OCCO)c1cc(C(=O)OC)ccc1OC | 0.101 |
| O=C1C[C@@](C(=O)NCc2ccccc2)(c2ccc([N+](=O)[O-])cc2)[C@@H](c2ccc(CO)cc2)N1C1CCCCC1 | 0.324 |
| CC(C)=C1C(=O)C(c2ccccc2)=C2CN3C(=O)N(CCc4ccccc4)C(=O)[C@]3(C)[C@H]21 | 1.26 |
| COCCOC(=O)N1C(=O)[C@@]2(c3cc(C#CCC(C(=O)OC)C(=O)OC)ccc31)[C@H](C(=O)Nc1nc3ccccc3s1)[C@H]1C(=O)O[C@H](c3ccccc3)[C@H](c3ccccc3)N1[C@@H]2c1ccc(OCCO)cc1 | 1.22 |
| COc1ccc(C(O)C2C=CC3C(=O)N(c4ccccc4)C(=O)C3N2Nc2ccc([N+](=O)[O-])cc2)c2ccccc12 (stereo not drawn) | 1.6 |
| C[N+](C)(C)CCCC[C@@H]1NC(=O)[C@@H]2C[C@H](C(=O)NCc3ccc(F)cc3)[C@H](c3ccc(O)cc3)N2C1=O | -1.3 |
| CC(C)OC(=O)CC(=O)CC(O)c1cccc([N+](=O)[O-])c1 (stereo not drawn) | 0.546 |
| O=C(NCC(O)CO)[C@@]1(CCS(=O)(=O)c2ccccc2)N=C(c2ccc(OCCCO)cc2)O[C@H]1c1ccccc1 (stereo partly drawn) | 0.429 |
| Cc1ccc(C(C)CC(O)C2C=CC3C(=O)N(C)C(=O)C3N2Nc2ccccc2)o1 (stereo not drawn) | 1.44 |
| CCOC(=O)C[C@H]1[C@H](OC(=O)c2ccccc2-c2ccccc2)[C@@H](NC(=O)c2ccc3ccccc3c2)c2cc(OCCCO)ccc2N1C(=O)Cc1ccc(OC)cc1 | -0.105 |
| Cc1ccc(S[C@]2(C(=O)NC(C)C)CC(=O)N(C3CCCCC3)[C@@H]2c2ccc(CO)cc2I)cc1 | 0.777 |
| N#Cc1ccc(NN2C(C(O)C3CC=CCC3)C=CC3C(=O)N(c4ccccc4)C(=O)C32)cc1 (stereo not drawn) | 1.5 |
| Cc1ccc(F)cc1S(=O)(=O)N[C@H]1CCN(Cc2ccc(OC(C)C)cc2)C1 | -0.563 |
| C=CCOC(=O)[C@H]1[C@@H]2C(=O)O[C@@H](c3ccccc3)[C@@H](c3ccccc3)N2[C@@H](c2ccc(OCCOC(=O)[C@@H]3C[C@@H]4C(=O)N[C@@H](CCCC[N+](C)(C)C)C(=O)N4[C@@H]3c3ccc(O)cc3)cc2)[C@]12C(=O)Nc1ccc(I)cc12 | 1.24 |
| CCOC(=O)C1=C[C@@H](C(C)(C)C)N(S(=O)(=O)c2ccc(C)cc2)[C@H]1c1ccc(C#N)cc1 | 1.35 |
| CCOC(=O)C[C@H]1[C@H](OC(=O)Cc2ccc3c(c2)OCO3)[C@@H](NC(=O)c2ccc3ccccc3n2)c2cc(OCCCO)ccc2N1C(=O)Cc1ccc(OC)cc1 | 0.761 |
| COC(=O)[C@@]1(Cc2ccccc2)[C@H]2c3cc(C(=O)N(C)C)n(Cc4ccc(C(F)(F)F)nc4)c3C[C@H]2CN1C(=O)c1ccccc1 | 1.67 |
